# From PubChem BioAssay
# An excerpt weighted towards active compounds, which were near 9.3% of everything screened.
# ELG1 DNA repair = qHTS screen for small molecules that inhibit ELG1-dependent DNA repair in human embryonic kidney (HEK293T) cells expressing luciferase-tagged ELG1 | HEK293T ELG1-luciferase reporter, luminescence, 16 h; DNA damage induced by 5-fluorouridine | Potency, µM (doses to about 46.1 µM), for the others: top-dose activity change, negative = inhibition, hits mostly inhibitors | 330,000 tested, 2.3% active | AID 504467, 2011; further: on the % scale 0 is the no-effect control and ±100 the full control effect; nearly all actives have a fitted effect of over 55% in size
#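 Cells (2,000 per well) received 5-fluorouridine plus test compound or DMSO and were incubated 16 hr at 37 °C, 5% CO2. Luciferase activity was read by luminescence 30 min after ONE-Glo addition; signal suppression marked inhibition of damage-induced ELG1 function.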
# FLuc modulator = qHTS profiling assay for firefly luciferase inhibitor/activator using purifed enzyme and Km concentrations of substrates (counterscreen for miR-21 project); Luciferin 4-monooxygenase (Photinus pyralis), P08659; purified FLuc, Km substrates, luminescence inhibition; Potency, µM (series often up to 57.5 µM), inactives show at the highest dose activity change, negative = inhibition, usual class: inhibitors; 360,000 tested, 6.9% active;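 further: plate controls were vehicle for no effect and reference inhibitor for full effect; nearly all actives have a fitted effect of over 55% in size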
# Target sequence (P08659 whole entry, looked up): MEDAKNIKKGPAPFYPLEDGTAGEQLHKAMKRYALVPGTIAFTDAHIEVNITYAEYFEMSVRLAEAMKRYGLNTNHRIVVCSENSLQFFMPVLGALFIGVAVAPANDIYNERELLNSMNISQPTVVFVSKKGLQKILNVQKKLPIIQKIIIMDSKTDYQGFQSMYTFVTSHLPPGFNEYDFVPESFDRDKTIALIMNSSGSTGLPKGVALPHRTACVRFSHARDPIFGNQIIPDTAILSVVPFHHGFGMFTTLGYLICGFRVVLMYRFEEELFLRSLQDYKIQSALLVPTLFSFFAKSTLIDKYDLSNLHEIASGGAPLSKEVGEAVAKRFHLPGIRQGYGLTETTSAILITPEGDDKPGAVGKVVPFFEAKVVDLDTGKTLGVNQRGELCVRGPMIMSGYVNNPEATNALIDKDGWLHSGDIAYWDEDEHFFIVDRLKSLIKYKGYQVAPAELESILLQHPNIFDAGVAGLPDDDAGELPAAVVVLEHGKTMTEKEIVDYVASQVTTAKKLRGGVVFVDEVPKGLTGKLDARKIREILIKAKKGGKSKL
#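 Purified P. pyralis luciferase, 10 nM final, with Km-level 10 uM D-luciferin and 10 uM ATP in 50 mM Tris acetate pH 7.5, 10 mM Mg acetate, 0.01% Tween-20, 0.05% BSA; 6-point qHTS titration about 60 µM downward; luminescence read.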
# NPC1 promoter act = qHTS Assay for NPC1 Promoter Activators; 320,000 tested, 2.4% active; Potency, µM (doses to about 9.22 µM), for the others: top-dose activation, most hits filed as activators; Huh7 NPC1 promoter luciferase reporter, 24 h; further: % of control where 0% means no effect; nearly all actives have a fitted effect of over 60% in size
#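 Huh7 cells stably carrying NPC1 promoter–luciferase, plated in Opti-MEM with 10% FBS for 2 h, were exposed to compound in DMSO for 24 h at 37 °C; luciferase reagent was added for 10 min and luminescence read.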
# SMN2 splice up = qHTS Assay for Enhancers of SMN2 Splice Variant Expression; HEK293 SMN2-luciferase splicing reporter, luminescence, 30-36 h; AID 1458, 2008; Potency, µM (top dose mostly 46.1 µM), without a hit: at the highest dose activity change, positive = activation, most hits filed as activators; 210,000 tested, 2.8% active; further: % of control where 0% means no effect; nearly all actives have a fitted effect of over 55% in size
#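 HEK293 cells carry an SMN2 […]–luciferase reporter in which exon 7 inclusion puts luciferase in frame. Cells were plated 10-12 h before compound addition, then incubated 30-36 h at 37C. ONE-Glo luminescence was read; sodium butyrate at 4.5 mM final served as control.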
# Rab9 prom act = qHTS Assay for Rab9 Promoter Activators | Huh7 Rab9 promoter-luciferase reporter, luminescence, 24 h | Potency, µM (titrated, usually from 9.22 µM), inactives show at the highest dose activation, negative = inhibition, most hits filed as activators | 320,000 tested, 2.8% active | AID 485297, 2010; further: % of control where 0% means no effect; nearly all actives have a fitted effect of over 60% in size
#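 Stable Rab9-luc Huh7, 1500 cells/well, 2 h settle; cmpd in DMSO, 24 h, 37 °C/5% CO2; luciferase reagent 10 min RT; luminescence.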
# ELG1 genotoxic = qHTS screen for small molecules that induce genotoxicity in human embryonic kidney (HEK293T) cells expressing luciferase-tagged ELG1 | HEK293T ELG1-luciferase reporter, luminescence, 16 h | Potency, µM (titrated, usually from 46 µM), inactives show top-dose activity change, positive = activation, hits mostly activators | 330,000 tested, 1.3% active | AID 504466, 2011; further: % of control where 0% means no effect; nearly all actives have a fitted effect of over 60% in size
#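 Reporter readout depends on ELG1 protein level, which increases with genetic stress. After 16 hr compound exposure at 37 °C, luciferase activity was quantified using ONE-Glo.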
# * = called active by the depositor; ? = inconclusive; . = no result given; [ ] = remark or other dose. The call rests on the fitted dose curve; in most records, active means well fitted curve in the direction sought with a large enough effect; inconclusive means small, poorly fitted or top-dose-only effect, or another doubt; inactive means no such curve, though single readings can be large; an effect the other way counts as inactive or inconclusive. Potency means the concentration at half of the fitted maximal effect.
SMILES,ELG1 DNA repair,FLuc modulator,NPC1 promoter act,SMN2 splice up,Rab9 prom act,ELG1 genotoxic
Nc1ncnc(Sc2ncccn2)c1[N+](=O)[O-],?,0%,-22%,-4%,-18%,?
CCc1ccc(NC(=O)c2cc3ccccn3n2)cc1,.,1.9µM*,.,.,.,.
Cc1cc(O)c(C(=O)/C=C/c2ccc(C(C)C)cc2)c(=O)o1,?,3.4µM*,?,.,2.8µM*,?
O=C(COc1ccc2c(c1)OCO2)Nc1ccc2c(c1)oc1ccccc12,19%,-2%,9%,.,12%,5%
O=[N+]([O-])c1cccc(NC(=S)N2CCc3ccccc3C2)c1,?,?,?,?,26%,12%
Cc1c(Cl)cccc1NC(=O)Cn1c(CCC(=O)O)ccc1-c1ccc(Cl)cc1,-12%,7%,0%,.,-2%,-6%
Cc1ccc(OCC(=O)Nc2cc(-c3cccc(C)c3)nn2-c2ccccc2)cc1,.,-1%,.,.,.,.
O=c1c2[nH]c3ccccc3c2ncn1CCC1=CCCCC1,?,1%,2.5µM*,24%,?,12%
O=C(Nc1ccc(N2CCCCC2)c(S(=O)(=O)Nc2ccccc2Cl)c1)c1cccnc1,18µM*,.,.,.,.,-7%
Cc1ccc(C(=O)c2ccc([N+](=O)[O-])cc2)cc1,20%,-13%,3%,-11%,3%,1%
COc1ccccc1CNC(=O)COCc1cc(-c2cccs2)on1,.,-15%,.,.,.,.
Cc1ccc(-n2nc3ccc(NC(=O)C(C)C)cc3n2)cc1,?,0.95µM*,0.35µM*,2.2µM*,0.35µM*,1.2µM*
O=c1[nH]c(CN2CCN(S(=O)(=O)c3ccccc3C(F)(F)F)CC2)nc2sc3c(c12)CCCC3,16µM*,1%,-3%,-12%[1.84 µM],-3%,-4%
COc1cccc(C(=O)Nc2cccc(-c3cn4ccsc4n3)c2)c1OC,.,15µM*,.,.,.,.
Cc1cc(NC(=O)c2ccccc2)nc(C)n1,15%,-8%,0%,.,-1%,5%
Cc1ccc(-n2c(C)cc(C(=O)Cn3nc(C(=O)O)c4ccccc4c3=O)c2C)cc1,19%,5.4µM*,0%,.,8%,4%
O=C1/C(=C\c2cccnc2)CCc2ccccc21,?,6µM*,-7%,.,4%,12%
Cc1oc(/N=C/c2ccccc2)c(C#N)c1C,2%,12µM*,2%,.,4%,1%
Clc1ccccc1/C=C/c1ccnc2ccccc12,?,19µM*,14%,.,17%,4%
O=C(N[C@H]1CC1c1ccccc1)c1ccc([N+](=O)[O-])cc1 (stereo partly specified),?,5.4µM*,1.1µM*,.,0.71µM*,?
CCOC(=O)c1c(NC(=O)C(C)Oc2ccc(Cl)c(C)c2)sc2c1CCCC2 (stereo unspecified),.,-17%,.,3%,.,.
COC(=O)c1cccc(NC(=O)c2nn(C(C)C)c(=O)c3ccccc23)c1,5%,-1%,18%,-12%,-1%,9%
Cc1ccc(C(C2C(=O)CC(C)(C)CC2=O)C2C(=O)CC(C)(C)CC2=O)s1,?,21µM*,1%,-2%,0%,4%
Nc1nonc1-n1nnc(C(=O)N/N=C/c2ccc3c(c2)OCO3)c1-c1ccccc1,2%,?,-2%,.,0%,-7%
CCOC(=O)c1ccc(NC(=O)Nc2ccon2)cc1,?,19µM*,16%,.,-9%,7.3µM*
SMILES,ELG1 DNA repair,FLuc modulator,NPC1 promoter act,SMN2 splice up,Rab9 prom act,ELG1 genotoxic
COc1ccc(OC)c(S(N)(=O)=O)c1,12%,3%,1%,5%,-4%,3%
C=CC[C@H](CC(=O)N(CCO)Cc1ccccc1)C(=O)N[C@@H](COC(=O)[C@@H](CC=C)CC(=O)OC(C)(C)C)Cc1c[nH]c2ccccc12,18µM*,.,.,.,.,-12%
Cc1ccc(Cl)cc1N1CCN(C(=O)CN2C(=O)CSc3c2c(C)nn3-c2ccccc2)CC1,.,-19%,.,.,.,.
COC(=O)c1ccccc1NC(=O)Nc1ncccc1C,15%,-1%,-3%,3%,-7%,0%
CC(=O)N1N=C(c2ccc(Cl)cc2)OC1c1ccc(C(C)C)cc1 (stereo unspecified),?,12µM*,24%,19%,29%,?
CCCNC(=O)c1ccc(COc2ccc(C(C)(C)C)cc2)o1,0%,?,18%,.,20%,-4%
COc1ccc(Cl)cc1NC(=O)CN(C)C(=O)c1cc2c(s1)CCC(C)C2 (stereo unspecified),-25%,-4%,-6%,.,0%,-8%
O=C(NCc1cccc(C(F)(F)F)c1)C1CCC(=O)N(C2CCCCCC2)C1 (stereo unspecified),-4%,-2%,-6%,.,0%,-3%
CCN(CCn1cccn1)C(=O)CCc1nnc(CCCc2ccccc2)o1,?,15µM*,?,11µM*,2.8µM*,16µM*
Cn1c2ccccc2c(=O)c2c(=O)n(Cc3ccco3)c(-c3ccc(Cl)cc3Cl)nc21,-27%,-4%,-3%,.,0%,-9%
COc1ccc2nc(NC(=O)C3COc4ccccc4O3)sc2c1 (stereo unspecified),?,3µM*,1.6µM*,13µM*,3.2µM*,?
O=C(CCCN1C(=O)S/C(=C\C=C\c2ccccc2)C1=O)Nc1ccc(C(=O)O)cc1,?,21µM*,?,.,?,22%
N#Cc1ccccc1OCCN1C(=O)c2ccccc2C1=O,?,?,26%,.,29%,13µM*
CC(C)C(=O)Nc1ccccc1C(=O)OCC(=O)c1ccc2c(c1)OCCO2,-28%,1.3µM*,?,-18%,2.8µM*,0%
CC(=O)c1sc(NC(=O)c2ccc(F)cc2)nc1-c1ccccc1,?,?,?,?,26%,?
CCOC(=O)c1sc(=NC(=O)c2ccco2)n(C)c1C,?,15µM*,-12%,14µM*,?,4%
O=C(Nc1cccc(NC(=O)c2ccc(-c3cccc(Br)c3)o2)c1)c1ccco1,9.2µM*,?,6%,-29%,1%,-12%
COCCN(CCOC)Cc1c(O)ccc2c1O/C(=C\c1ccc(C)o1)C2=O,0%,?,-2%,.,-2%,-1%
CC1CN(c2ccc(NC(=S)Nc3ccc(N4CC(C)OC(C)C4)cc3)cc2)CC(C)O1 (stereo unspecified),-6%,-1%,0%,.,-2%,-4%
COc1ccc(/C=C/c2ccncc2)cc1OC,?,?,0%,10µM*,4%,23µM*
CCOc1ccccc1/C=C/c1cc(C(=O)O)c2ccccc2n1,?,13µM*,22%,.,14%,10%
Cc1ccc(NC(=O)CC(=O)c2ccccc2)cc1C,?,15µM*,?,.,4µM*,?
